HP1b chromo inh = HP1-beta chromodomain-methylated histone interaction inhibition; P83916; AlphaScreen HP1-beta / biotin-H3K9me3 peptide binding; Potency, µM (doses to about 114 µM), actives largely listed as inhibitors; actives 0.56% (n = 390,000); AID 540317; further: nearly all actives have a fitted effect of over 70% in size
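AlphaScreen: HP1-beta (50 nM) preformed 30 min with biotin-H3(1-18)K9me3 peptide (50 nM) in PBS pH 7.4, 0.01% Tween-20. Compound added for 30 min at RT, then streptavidin donor/nickel chelate acceptor beads (10 ug/mL) for 30 min.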
PLK1 PBD block = blocks phosphopeptide binding to human PLK1 polo-box domain. P53350. Plk1 PBD binding of FITC phosphopeptide, fluorescence polarization. Potency, µM, hits mostly inhibitors. actives 2.8% (n = 360,000). AID 720504; further: series mostly up to about 57 µM; nearly all actives have a fitted effect of over 65% in size
BAZ2B inh = inhibitors of human BAZ2B bromodomain; Q9UIF8; Potency, µM (doses to about 114 µM), most hits filed as inhibitors; actives 4.4% (n = 360,000); AlphaScreen BAZ2B-H3K14Ac peptide displacement; further: nearly all actives have a fitted effect of over 60% in size
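Inhibition is scored as reduced AlphaScreen emission. The BAZ2B/b-H3(5-23)K14Ac complex (50 nM each) in PBS pH 7.4, 0.01% Tween-20 meets compound (up to 110 uM) for 30 min at RT before bead addition.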
G9a inh = blocks human histone lysine methyltransferase G9a; actives 8.8% (n = 350,000); Potency, µM (highest dose often 102 µM), usual class: inhibitors; G9a H3K9 monomethylation, AlphaScreen, 2 h; AID 504332; Q96KQ7; further: nearly all actives have a fitted effect of over 75% in size
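G9a (20 nM) was preincubated 15 min with compound, then reacted 2 h at room temperature with 500 nM biotin-H3K9 peptide and 20 µM SAM. Monomethyl-H3K9 detected by AlphaScreen using anti-H3K9me1 antibody.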
JMJD2A Tudor = blocks the human JMJD2A Tudor domain | AlphaScreen JMJD2A-Tudor / H3K4me3 peptide binding | O75164 | AID 504339 | Potency, µM (series often up to 114 µM), hits mostly inhibitors | actives 4.4% (n = 390,000); further: nearly all actives have a fitted effect of over 50% in size
Target sequence (O75164 whole entry, looked up, the tested form may be a part): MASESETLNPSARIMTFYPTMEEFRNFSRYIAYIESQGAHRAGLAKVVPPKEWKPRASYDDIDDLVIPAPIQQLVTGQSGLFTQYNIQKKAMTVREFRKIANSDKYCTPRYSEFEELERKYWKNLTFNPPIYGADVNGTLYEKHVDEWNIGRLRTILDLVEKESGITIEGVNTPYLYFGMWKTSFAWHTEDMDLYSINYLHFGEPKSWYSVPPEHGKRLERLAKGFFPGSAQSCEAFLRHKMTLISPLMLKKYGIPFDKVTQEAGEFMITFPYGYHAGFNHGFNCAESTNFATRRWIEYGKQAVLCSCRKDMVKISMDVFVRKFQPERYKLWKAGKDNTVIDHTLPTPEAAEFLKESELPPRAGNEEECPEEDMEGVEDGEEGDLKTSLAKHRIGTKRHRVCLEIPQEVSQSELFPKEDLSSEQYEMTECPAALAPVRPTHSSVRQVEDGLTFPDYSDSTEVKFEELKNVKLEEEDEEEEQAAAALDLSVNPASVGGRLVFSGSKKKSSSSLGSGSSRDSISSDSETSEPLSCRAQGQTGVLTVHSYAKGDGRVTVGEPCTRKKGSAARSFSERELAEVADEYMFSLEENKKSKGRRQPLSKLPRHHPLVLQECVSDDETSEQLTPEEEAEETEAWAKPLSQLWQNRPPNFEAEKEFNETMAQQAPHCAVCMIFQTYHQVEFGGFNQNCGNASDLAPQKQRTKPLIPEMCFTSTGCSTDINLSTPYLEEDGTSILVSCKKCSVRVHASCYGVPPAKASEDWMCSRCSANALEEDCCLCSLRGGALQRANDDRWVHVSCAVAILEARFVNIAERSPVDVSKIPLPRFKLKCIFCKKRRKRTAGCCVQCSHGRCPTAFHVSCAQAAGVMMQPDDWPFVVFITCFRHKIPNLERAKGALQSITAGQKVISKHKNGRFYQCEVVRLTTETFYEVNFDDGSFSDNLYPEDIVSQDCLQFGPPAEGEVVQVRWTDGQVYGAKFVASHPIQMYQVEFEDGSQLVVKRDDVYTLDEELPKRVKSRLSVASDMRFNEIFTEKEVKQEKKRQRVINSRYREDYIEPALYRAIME
12-LOX inh = blocks human arachidonate 12S-lipoxygenase | P18054 | purified 12hLO, xylenol orange hydroperoxide absorbance | Potency, µM (highest dose often 108 µM), usual class: inhibitors | actives 1.1% (n = 580,000)
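Purified human 12hLO at 150 nM in 25 mM Hepes, 0.01% Triton X-100, pH 7.0, preincubated 15 min at room temperature with compound. Reaction started with 40 uM arachidonic acid, 30 min at room temperature. Hydroperoxide measured by Fe-xylenol orange, 573/405 nm absorbance ratio.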
Numbers stand for hits; . = inactive; ? = inconclusive; / = no result given; [ ] = dose if it differs, or a comment. The list is not random: actives were taken first. Their share in the collection is about 9%. The call rests on the fitted dose curve; in most records, active means well fitted curve in the direction sought with a large enough effect; inconclusive means small, poorly fitted or top-dose-only effect, or another doubt; inactive means no such curve, though single readings can be large; an effect the other way counts as inactive or inconclusive.

SMILES | HP1b chromo inh | PLK1 PBD block | BAZ2B inh | G9a inh | JMJD2A Tudor | 12-LOX inh
Cc1ccc(Cc2c(-c3ccco3)nc3ccc(C)cn23)cc1 | / | . | / | / | / | ?
CCC(=O)NC(=S)NNC(=O)c1ccc(OC)cc1 | . | . | . | 22µM | 22µM | .
N#Cc1cc2c(nc1SCC(=O)NCc1ccccc1)CCCC2 | / | / | / | / | / | .
Cc1ccc(CNC(=O)CN2c3ccc(C(C)C)cc3-c3ccccc3S2(=O)=O)cc1 | / | / | / | / | / | .
Cc1ccc(C(=O)COC(=O)c2cnccn2)cc1C | / | / | . | . | / | /
O=[N+]([O-])c1ccc(/C=N/Nc2ccc3ccccc3c2)o1 | ? | . | 8.9µM | 10µM | 7.1µM | 10µM
Cc1cc(C(=O)COC(=O)/C=C/c2cccc(F)c2)c(C)n1C | . | . | . | ? | . | .
COc1cc2c(cc1NC(=O)C(C)N1CCN(S(=O)(=O)c3ccccc3[N+](=O)[O-])CC1)oc1ccccc12 (stereo not given) | . | . | . | ? | . | .
C[C@@H](CSc1ccc(Br)cc1)CN1CC[C@H](NC(=O)OCc2ccccc2)CCC1=O | . | . | / | / | . | .
Cc1cc(OCC(=O)N2CCN(c3cccc(Cl)c3)CC2)c2c(C)c(C)c(=O)oc2c1 | . | . | . | . | . | .
CCOC(=O)C1CCCN(C(=S)Nc2ccc(Nc3ccccc3)cc2)C1 (stereo not given) | ? | 21.2µM | 35.5µM | 25.1µM | 56.2µM | ?
Cc1onc(-c2ccccc2Cl)c1-c1nc(-c2ccccn2)no1 | . | . | . | . | . | .
Cc1cccc(C2=NOC(=O)/C2=C\c2ccccc2F)c1 | . | . | . | .[12.7 µM] | . | .
O=C(c1ccccc1)c1cc2ccccc2oc1=O | . | . | . | . | . | .
O=C(c1cc(=O)c2ccccc2o1)N(Cc1ccco1)C1CCS(=O)(=O)C1 (stereo not given) | / | / | / | / | / | .
O=c1[nH]cnc(O)c1C(c1ccc2c(c1)OCO2)c1c(O)nc[nH]c1=O | . | . | . | 50µM | . | .
Cc1c(C)n(-c2ccccc2)c2ncnc(NCCN(C)C)c12 | . | . | . | ? | . | .
Cc1[nH]c2c(ccc3ccccc32)c1C | / | / | / | / | / | 16µM
CCOC(=O)C1=C(C)N(c2ccccc2)C(=O)/C1=C\c1ccco1 | . | . | . | 39.8µM | ? | ?
O=C(CNC(=O)c1ccco1)Nc1ccc(N2CCCCCC2)cc1 | . | . | ? | ? | ? | .
Cc1cc(S(=O)(=O)N2CCN(CC(=O)NCCc3cccs3)CC2)ccc1Br | . | . | . | .[2.33 µM] | . | .
CSc1nc2c(C)c(C)c(C)c(C)c2[nH]1 | . | . | . | / | . | .
NC(N)=Nc1ccc(N=C(N)N)cc1 | . | . | ? | ? | . | .
CC(C)Cn1nc(NC(=O)C2CCCO2)c2cc3ccccc3nc21 (stereo not given) | . | 30µM | . | . | .[11.4 µM] | .
CCc1ccc(Nc2n[n+](-c3ccccc3)c(-c3ccc(OC)c(Br)c3)s2)cc1 | . | ? | ? | 35µM | . | ?
SMILES | HP1b chromo inh | PLK1 PBD block | BAZ2B inh | G9a inh | JMJD2A Tudor | 12-LOX inh
Cc1ccc(N/N=C/c2c(C)c(C#N)c(=O)n(C)c2O)cc1C | . | 24µM | 56µM | 0.79µM | 11µM | .
Cc1csc(NC(=O)c2ccc(C)c([N+](=O)[O-])c2)n1 | . | . | ? | 10µM | . | ?
O=C(O)Cc1ccc(N=Cc2c(O)ccc3ccccc23)cc1 | . | . | . | 1.6µM | . | .
CC(=O)Nc1sc2c(c1C#N)CCCC2 | . | . | . | . | . | .
CN(C(=O)COC(=O)COc1ccc2ccccc2c1)c1c(N)n(Cc2ccccc2)c(=O)[nH]c1=O | . | . | . | .[12.7 µM] | . | .
CN(CC(=O)Nc1ccc(Cl)c(C(F)(F)F)c1)C(=O)c1cn2ccccc2n1 | . | . | ? | 35µM | . | ?
O=C1/C(=C/c2ccco2)N=C(N2CCCCC2)N1c1ccccc1 | . | . | 79µM | ? | . | .
CC(=O)c1c(C)[nH]c(C(=O)Nc2ccccn2)c1C | . | . | . | . | . | .
Cc1cccc(N(C)S(=O)(=O)c2c(C)[nH]c(C)c2C(=O)N2CCCC2)c1 | . | 24µM | . | . | ? | .
CCC(C)(C)n1nnnc1C(c1ccc(OC)c(OC)c1)N1CCN(c2ccc(F)cc2)CC1 (stereo not given) | . | . | . | 22µM | ? | ?
Nc1nccnc1C(=O)OCC(=O)c1ccc[nH]1 | . | . | . | 50µM | . | .
CC(C)(C)c1ccc(OC(=O)N2CCOCC2)cc1 | . | . | . | . | . | .
CC(=O)NC1C(c2nc3ccccc3s2)=C(c2ccccc2)C(=O)N1c1ccc(C)cc1 (stereo not given) | ? | . | . | 50.1µM | ? | .
Cc1ccc(C(=O)N2[C@@H]3CC[C@H]2CC(NC(=O)c2cnc(C)cn2)C3)cc1 (stereo not given in full) | / | / | / | / | / | .
OC(CN1c2ccccc2Sc2ccccc21)Cn1nnc2ccccc21 (stereo not given) | ? | . | . | 20µM | ? | .
CC(=O)N1CCN(c2ccc(NC(=O)c3ccccc3C)cc2)CC1 | . | . | ? | . | . | ?
CCN(CC)c1ccc(NC(=O)COc2ccc(-n3cnnn3)cc2)cc1 | ? | . | / | / | 50.1µM | ?
CC(NC(=O)COc1cccc(Br)c1)C(=O)O (stereo not given) | . | . | . | 50µM | . | .
FC(F)(F)c1cc(-c2cccs2)nc2cc(-c3ccccc3)nn12 | . | . | . | . | . | .
CCOC(=O)N1CCN(C(=O)CCSc2ccc(Cl)cc2)CC1 | . | . | . | . | . | .
CC1CCCCC1NC(=O)CCCCCn1c(=S)[nH]c2ccsc2c1=O (stereo not given) | . | . | . | 28µM | . | .
NS(=O)(=O)c1ccc(CCNC(=O)CCc2ccccc2)cc1 | . | . | / | / | . | .
CC1CCc2c(nc3ncnn3c2N2CC(C)OC(C)C2)C1 (stereo not given) | . | . | . | .[2.33 µM] | . | ?
COc1ccc2[nH]cc(CCNC(=O)CCC[C@H]3NC[C@@H]4C[C@H]3CN(Cc3ccccc3)C4)c2c1 | / | / | / | / | / | 4µM
CCC(C)NC(=O)/C(C)=C/c1ccccc1 (stereo not given) | / | / | / | / | / | .
CN(CC(=O)Nc1ccc(Cl)cc1)C(=O)CCc1ccccc1 | . | . | . | . | . | .

Compound activity: PubChem BioAssay, National Center for Advancing Translational Sciences (NCATS)
